# Assay results published in PubChem BioAssay AID1159580 (chemical genetic matrix, 2015).
# Values joined by “and” are separate entries in the source; they are usually repeats but may differ in a detail not shown here. Equal entries are not always repeated. In all, about 5,500 compounds went through this assay and about 2,000 (36%) were called active. Not shown: some 18% with an inconclusive outcome. Cut-off read from the data, not from the text of the source: active = normalized growth mostly below about 0.91 (no sharp cut-off); inconclusive = no clear call, values can overlap the other calls; inactive = mostly above about 0.92. This is one part of the list.
# Experiment: chemical genetic growth profiling, strain panel (AID 1159580);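 note: tested at 20 µM; growth read once vehicle control cultures reached saturation at 30 °C; 1 = growth at the plate median or of vehicle wells; lower values mean less growth of the strain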
# Conditions: S. cerevisiae deletion strains, growth OD
smiles,measurement,setting,value
CN(Cc1cnc2nc(N)nc(N)c2n1)c1ccc(C(=O)NC(CCC(=O)O)C(=O)O)cc1 (stereo unspecified),normalized growth,"locus YAL021C, strain ccr4, stronger effect = lower value",0.958 (inactive)
same,normalized growth,"locus YAL026C, strain drs2, stronger effect = lower value",0.911 (inactive)
same,normalized growth,"locus YAL030W, strain snc1, stronger effect = lower value",0.945 (inactive)
same,normalized growth,"locus YAL040C, strain CLN3, stronger effect = lower value",1.09 (inactive)
same,normalized growth,"locus YBL061C, strain skt5, stronger effect = lower value",0.927 (inactive)
same,normalized growth,"locus YBR009C, strain hhf1, stronger effect = lower value",0.888 (active)
same,normalized growth,"locus YBR021W, strain FUR4, stronger effect = lower value",0.958 (inactive)
same,normalized growth,"locus YBR023C, strain chs3, stronger effect = lower value",0.911 (active)
same,normalized growth,"locus YBR171W, strain sec66, stronger effect = lower value",0.94 (inactive)
same,normalized growth,"locus YBR229C, strain ROT2, stronger effect = lower value",0.987 (inactive)
same,normalized growth,"locus YBR231C, strain swc5, stronger effect = lower value",0.931 (inactive)
same,normalized growth,"locus YBR279W, strain paf1, stronger effect = lower value",0.962 (inactive)
same,normalized growth,"locus YCL011C, strain gbp2, stronger effect = lower value",0.857 (active)
same,normalized growth,"locus YCL016C, strain dcc1, stronger effect = lower value",0.867 (active)
same,normalized growth,"locus YCL029C, strain bik1, stronger effect = lower value",0.988 (inactive)
same,normalized growth,"locus YCL061C, strain MRC1 (second series), stronger effect = lower value",1.01 (inactive)
same,normalized growth,"locus YCL061C, strain MRC1, stronger effect = lower value",0.891 (active)
same,normalized growth,"locus YCL069W, strain vba3, stronger effect = lower value",0.948 (inactive)
same,normalized growth,"locus YCR088W, strain abp1, stronger effect = lower value",0.954 (inactive)
same,normalized growth,"locus YDL005C, strain med2, stronger effect = lower value",0.997 (inactive)
same,normalized growth,"locus YDL035C, strain GPR1, stronger effect = lower value",0.975 (inactive)
same,normalized growth,"locus YDL040C, strain nat1, stronger effect = lower value",0.959 (inactive)
same,normalized growth,"locus YDL074C, strain BRE1, stronger effect = lower value",0.963 (inactive)
same,normalized growth,"locus YDL101C, strain DUN1, stronger effect = lower value",0.997 (inactive)
same,normalized growth,"locus YDL134C, strain PPH21, stronger effect = lower value",1 (inactive)
same,normalized growth,"locus YDL185W, strain tfp1, stronger effect = lower value",0.141 (active)
same,normalized growth,"locus YDL192W, strain arf1, stronger effect = lower value",0.95 (inactive)
same,normalized growth,"locus YDR001C, strain nth1, stronger effect = lower value",0.933 (inactive)
same,normalized growth,"locus YDR069C, strain doa4, stronger effect = lower value",0.955 (inactive)
same,normalized growth,"locus YDR101C, strain arx1, stronger effect = lower value",0.994 (inactive)
same,normalized growth,"locus YDR137W, strain rgp1, stronger effect = lower value",0.907 (inactive)
same,normalized growth,"locus YDR150W, strain NUM1, stronger effect = lower value",0.974 (inactive) and 0.986 (inactive)
same,normalized growth,"locus YDR159W, strain sac3, stronger effect = lower value",0.978 (inactive)
same,normalized growth,"locus YDR162C, strain NBP2, stronger effect = lower value",0.982 (inactive)
same,normalized growth,"locus YDR195W, strain ref2",1.01 (inactive)
same,normalized growth,"locus YDR297W, strain sur2, stronger effect = lower value",0.955 (inactive)
same,normalized growth,"locus YDR318W, strain mcm21, stronger effect = lower value",0.994 (inactive)
same,normalized growth,"locus YDR334W, strain swr1, stronger effect = lower value",0.881 (active)
same,normalized growth,"locus YDR335W, strain msn5, stronger effect = lower value",0.97 (inactive)
same,normalized growth,"locus YDR388W, stronger effect = lower value",1 (inactive)
same,normalized growth,"locus YDR392W, strain spt3, stronger effect = lower value",0.951 (inactive)
same,normalized growth,"locus YDR502C, strain sam2, stronger effect = lower value",0.967 (inactive)
same,normalized growth,"locus YEL003W, strain gim4, stronger effect = lower value",0.967 (inactive)
same,normalized growth,"locus YEL037C, strain rad23, stronger effect = lower value",0.902 (active)
same,normalized growth,"locus YEL061C, strain CIN8 (second series), stronger effect = lower value",0.944 (inactive)
same,normalized growth,"locus YEL061C, strain CIN8, stronger effect = lower value",0.962 (inactive)
same,normalized growth,"locus YER002W, strain NOP16, stronger effect = lower value",0.971 (inactive)
same,normalized growth,"locus YER015W, strain faa2, stronger effect = lower value",0.958 (inactive)
same,normalized growth,"locus YER016W, strain bim1, stronger effect = lower value",0.965 (inactive)
same,normalized growth,"locus YER110C, stronger effect = lower value",0.985 (inactive)
same,normalized growth,"locus YER111C, strain swi4, stronger effect = lower value",0.962 (inactive)
same,normalized growth,"locus YER155C, strain BEM2 (second series), stronger effect = lower value",0.892 (inactive)
same,normalized growth,"locus YER155C, strain BEM2, stronger effect = lower value",0.976 (inactive)
same,normalized growth,"locus YER167W, strain BCK2, stronger effect = lower value",0.958 (inactive)
same,normalized growth,"locus YFR010W, strain ubp6, stronger effect = lower value",0.942 (inactive)
same,normalized growth,"locus YGL078C, strain dbp3, stronger effect = lower value",0.32 (active)
same,normalized growth,"locus YGL086W, strain mad1, stronger effect = lower value",1 (inactive)
same,normalized growth,"locus YGL167C, strain pmr1, stronger effect = lower value",0.942 (inactive)
same,normalized growth,"locus YGL173C, strain kem1, stronger effect = lower value",0.96 (inactive)
same,normalized growth,"locus YGL227W, strain vid30, stronger effect = lower value",0.922 (inactive)
same,normalized growth,"locus YGL240W, strain doc1, stronger effect = lower value",0.967 (inactive)
same,normalized growth,"locus YGL248W, strain PDE1, stronger effect = lower value",0.994 (inactive)
same,normalized growth,"locus YGL253W, strain hxk2, stronger effect = lower value",0.934 (inactive)
same,normalized growth,"locus YGR135W, strain pre9, stronger effect = lower value",0.933 (inactive)
same,normalized growth,"locus YGR252W, strain gcn5, stronger effect = lower value",1.02 (inactive)
same,normalized growth,"locus YHR013C, strain ard1, stronger effect = lower value",0.938 (inactive)
same,normalized growth,"locus YHR027C, strain rpn1, stronger effect = lower value",0.945 (inactive)
same,normalized growth,"locus YHR030C, strain SLT2, stronger effect = lower value",0.946 (inactive) and 0.147 (active)
same,normalized growth,"locus YHR079C, strain IRE1 (second series), stronger effect = lower value",0.988 (inactive)
same,normalized growth,"locus YHR079C, strain IRE1, stronger effect = lower value",0.188 (active)
same,normalized growth,"locus YHR094C, strain hxt1, stronger effect = lower value",1 (inactive)
same,normalized growth,"locus YHR129C, strain ARP1, stronger effect = lower value",0.982 (inactive)
same,normalized growth,"locus YHR142W, strain chs7, stronger effect = lower value",0.86 (active)
same,normalized growth,"locus YHR200W, strain rpn10, stronger effect = lower value",0.959 (inactive)
same,normalized growth,"locus YIL066C, strain RNR3, stronger effect = lower value",1 (inactive)
same,normalized growth,"locus YIL073C, strain SPO22, stronger effect = lower value",0.95 (inactive)
same,normalized growth,"locus YIL125W, strain kgd1, stronger effect = lower value",0.278 (active)
same,normalized growth,"locus YIR030C, strain dcg1, stronger effect = lower value",0.975 (inactive)
same,normalized growth,"locus YJL092W, strain hpr5, stronger effect = lower value",0.818 (active)
same,normalized growth,"locus YJL095W, strain BCK1 (second series), stronger effect = lower value",0.964 (inactive)
same,normalized growth,"locus YJL095W, strain BCK1, stronger effect = lower value",0.993 (inactive) and 0.152 (active)
same,normalized growth,"locus YJL115W, strain asf1, stronger effect = lower value",0.845 (active)
same,normalized growth,"locus YJL129C, strain trk1, stronger effect = lower value",0.89 (inactive)
same,normalized growth,"locus YJL134W, strain LCB3, stronger effect = lower value",0.992 (inactive)
same,normalized growth,"locus YJL154C, strain vps35, stronger effect = lower value",0.96 (inactive)
same,normalized growth,"locus YJL164C, strain tpk1, stronger effect = lower value",0.96 (inactive)
same,normalized growth,"locus YJL166W, strain qcr8, stronger effect = lower value",0.94 (inactive)
same,normalized growth,"locus YJL168C, strain set2, stronger effect = lower value",1 (inactive)
same,normalized growth,"locus YJL187C, strain SWE1 (second series), stronger effect = lower value",0.99 (inactive)
same,normalized growth,"locus YJL187C, strain SWE1, stronger effect = lower value",0.953 (inactive)
same,normalized growth,"locus YJR043C, strain POL32, stronger effect = lower value",0.98 (inactive)
